Source: PubChem BioAssay AID1159580 (chemical genetic matrix, 2015)
Where “and” joins values, the source holds several entries; their conditions need not be identical. Identical values can stand only once. Screen size: about 5,500 compounds; about 2,000 (36%) were called active. Not shown: some 18% with an inconclusive outcome. Cut-off read from the data, not from the text of the source: active = normalized growth mostly below about 0.91 (no sharp cut-off); inconclusive = no clear call, values can overlap the other calls; inactive = mostly above about 0.92. The list shows a part of the results.

Assay: chemical genetic growth profiling, strain panel (AID 1159580);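 note: tested at 20 µM; growth read once vehicle control cultures reached saturation at 30 °C; 1 = growth at the plate median or of vehicle wells; lower values mean less growth of the strain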
Details: S. cerevisiae deletion strains, growth OD

Measured: normalized growth

CC(=O)Oc1cccc(O)c1
inactive: locus YAL021C, strain ccr4, active compounds read low 1 | locus YAL026C, strain drs2, active compounds read low 1.04 | locus YAL030W, strain snc1, active compounds read low 1.01 | locus YBL061C, strain skt5, active compounds read low 1.02 | locus YBR009C, strain hhf1, active compounds read low 1.01 | locus YBR021W, strain FUR4, active compounds read low 0.973 | locus YBR023C, strain chs3, active compounds read low 1.03 | locus YBR171W, strain sec66, active compounds read low 1.03 | locus YBR229C, strain ROT2, active compounds read low 1 | locus YBR231C, strain swc5, active compounds read low 1.03 | locus YBR279W, strain paf1, active compounds read low 1.02 | locus YCL011C, strain gbp2, active compounds read low 1.02 | locus YCL016C, strain dcc1, active compounds read low 1.01 | locus YCL029C, strain bik1, active compounds read low 1.01 | locus YCL069W, strain vba3, active compounds read low 1.03 | locus YCR088W, strain abp1, active compounds read low 1.02 | locus YDL005C, strain med2, active compounds read low 1.03 | locus YDL035C, strain GPR1, active compounds read low 1.01 | locus YDL040C, strain nat1, active compounds read low 1.02 | locus YDL074C, strain BRE1, active compounds read low 0.996 | locus YDL101C, strain DUN1, active compounds read low 1.01 | locus YDL134C, strain PPH21, active compounds read low 1.01 | locus YDL185W, strain tfp1, active compounds read low 1.03 | locus YDL192W, strain arf1, active compounds read low 1.02 | locus YDR001C, strain nth1, active compounds read low 1.02 | locus YDR069C, strain doa4, active compounds read low 1.03 | locus YDR101C, strain arx1, active compounds read low 0.996 | locus YDR137W, strain rgp1, active compounds read low 1.05 | locus YDR159W, strain sac3, active compounds read low 1.05 | locus YDR162C, strain NBP2, active compounds read low 1.02 | locus YDR195W, strain ref2 1.03 | locus YDR297W, strain sur2, active compounds read low 1.04 | locus YDR318W, strain mcm21, active compounds read low 1.01 | locus YDR334W, strain swr1, active compounds read low 1.01 | locus YDR335W, strain msn5, active compounds read low 1.01 | locus YDR388W, active compounds read low 1.02 | locus YDR392W, strain spt3, active compounds read low 1.01 | locus YDR502C, strain sam2, active compounds read low 1.03 | locus YEL003W, strain gim4, active compounds read low 1.02 | locus YEL037C, strain rad23, active compounds read low 1.02 | locus YEL061C, strain CIN8 (second series), active compounds read low 1.02 | locus YEL061C, strain CIN8, active compounds read low 1.01 | locus YER015W, strain faa2, active compounds read low 1.02 | locus YER110C, active compounds read low 1.03 | locus YER111C, strain swi4, active compounds read low 1.02 | locus YER155C, strain BEM2 (second series), active compounds read low 1.02 | locus YER155C, strain BEM2, active compounds read low 0.996 | locus YER167W, strain BCK2, active compounds read low 1 | locus YFR010W, strain ubp6, active compounds read low 1.04 | locus YGL078C, strain dbp3, active compounds read low 1.02 | locus YGL086W, strain mad1, active compounds read low 0.999 | locus YGL167C, strain pmr1, active compounds read low 1.02 | locus YGL173C, strain kem1, active compounds read low 1.04 | locus YGL227W, strain vid30, active compounds read low 1.02 | locus YGL240W, strain doc1, active compounds read low 1.02 | locus YGL248W, strain PDE1, active compounds read low 1.01 | locus YGL253W, strain hxk2, active compounds read low 1.02 | locus YGR078C, strain PAC10, active compounds read low 1 | locus YGR135W, strain pre9, active compounds read low 1.03 | locus YGR229C, strain SMI1, active compounds read low 1 | locus YGR252W, strain gcn5, active compounds read low 1.06 | locus YHR013C, strain ard1, active compounds read low 1.02 | locus YHR027C, strain rpn1, active compounds read low 1.02 | locus YHR030C, strain SLT2, active compounds read low 1.01 and 0.949 | locus YHR079C, strain IRE1 (second series), active compounds read low 1.01 | locus YHR079C, strain IRE1, active compounds read low 0.967 | locus YHR094C, strain hxt1, active compounds read low 1.01 | locus YHR129C, strain ARP1, active compounds read low 1.01 | locus YHR142W, strain chs7, active compounds read low 1.03 | locus YHR200W, strain rpn10, active compounds read low 1.02 | locus YIL066C, strain RNR3, active compounds read low 1 | locus YIL073C, strain SPO22, active compounds read low 1.04 | locus YIL125W, strain kgd1, active compounds read low 1.01 | locus YIR030C, strain dcg1, active compounds read low 1.01 | locus YJL092W, strain hpr5, active compounds read low 1.02 | locus YJL095W, strain BCK1 (second series), active compounds read low 1.02 | locus YJL095W, strain BCK1, active compounds read low 1.01 and 0.974 | locus YJL115W, strain asf1, active compounds read low 1.01 | locus YJL129C, strain trk1, active compounds read low 1.04 | locus YJL134W, strain LCB3, active compounds read low 1.01 | locus YJL154C, strain vps35, active compounds read low 1.02 | locus YJL164C, strain tpk1, active compounds read low 1.01 | locus YJL166W, strain qcr8, active compounds read low 1.03 | locus YJL168C, strain set2, active compounds read low 1.02 | locus YJL187C, strain SWE1 (second series), active compounds read low 1.01 | locus YJL187C, strain SWE1, active compounds read low 1.02 | locus YJR043C, strain POL32, active compounds read low 0.999 | locus YJR066W, strain TOR1, active compounds read low 0.96
